HT1080-NT tox = qHTS for induction of synthetic lethality in tumor cells producing 2HG: qHTS for the HT-1080-NT fibrosarcoma cell line. Potency, µM (doses to about 46.1 µM), hits mostly cytotoxic. HT-1080-NT fibrosarcoma viability, CellTiter-Glo ATP luminescence, 48 h. 360,000 compounds, 1.6% hits;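 further: NT is the 2HG producing partner of a matched IDH1 knockdown line; nearly all actives have a fitted effect of over 55% in size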
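HT-1080-NT; 750 cells/well; 5% FBS RPMI; 48 h compound, 37 degrees C; CellTiter-Glo luminescence; curve fitting and curve-class assignment.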
HT1080 IDH1KD tx = qHTS for induction of synthetic lethality in tumor cells producing 2HG: qHTS for the HT-1080-IDH1KD cell line | HT-1080 IDH1 knockdown viability, ATP luminescence, 48 h | Potency, µM (top dose mostly 46.1 µM), hits mostly cytotoxic | 360,000 compounds, 2% hits
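Using the IDH1-knockdown HT-1080 line run in the same batch and compound series as the NT line, viability after 48 h at 37 °C was determined by CellTiter-Glo luminescence and expressed as % activity.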
KB-3-1 tox = qHTS assay for MDR1-selective chemotherapeutics: Primary screen using the parental adenocarcinoma cell KB-3-1. Potency, µM (titrated, usually from 46.1 µM), actives largely listed as cytotoxic. 400,000 compounds, 1.4% hits. KB-3-1 viability, CellTiter-Glo ATP luminescence, 72 h; further: nearly all actives have a fitted effect of over 60% in size
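KB-3-1 parental drug-naive adenocarcinoma cells in DMEM/10% FBS, incubated 72 h at 37 C with pin-transferred compounds across a concentration series. Viability by CellTiter-Glo luminescence; concentration-response curves fitted after normalization.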
SW480 rerep = A quantitative high throughput screen for small molecules that induce DNA re-replication in SW480 colon adenocarcinoma cells; SW480 DNA re-replication, Hoechst DNA content imaging, 48 h; Potency, µM (doses to about 46.1 µM), usual class: activators; 340,000 compounds, 1.8% hits; AID 624297, 2012; further: nearly all actives have a fitted effect of over 55% in size
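Hoechst fluorescence of nuclei (405 nm excitation, 500-530 nm emission) measured by plate-scanning imager after 48 hr compound exposure at 37 C; re-replication scored as increased number of nuclei with elevated intensity.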
MCF10A rerep = A quantitative high throughput screen for small molecules that induce DNA re-replication in MCF 10a normal breast cells; Potency, µM (highest dose often 46.1 µM), usual class: activators; 350,000 compounds, 2.9% hits; MCF 10A DNA re-replication, Hoechst nuclear intensity, 48 h; further: nearly all actives have a fitted effect of over 50% in size
KB-V1 cytotox = qHTS assay for MDR1-selective chemotherapeutics: Primary screen using the drug-selected MDR subline cells KB-V1. KB-V1 MDR cells viability, CellTiter-Glo, 72 h. Potency, µM (titrated, usually from 46.1 µM), usual class: cytotoxic. 400,000 compounds, 3.4% hits. AID 1347076, 2019; further: nearly all actives have a fitted effect of over 60% in size
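Potencies derive from concentration-effect curves fitted to normalized luminescence (CellTiter-Glo) of KB-V1 cells treated for 72 h at 37 degrees C in phenol-red-free DMEM containing 10% FBS.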
Large screens that a line does not name were inactive; ! = repeats disagree. The list is not random: actives were taken first. Their share in the collection is about 7.9%. The call rests on the fitted dose curve; in most records, active means well fitted curve in the direction sought with a large enough effect; inconclusive means small, poorly fitted or top-dose-only effect, or another doubt; inactive means no such curve, though single readings can be large; an effect the other way counts as inactive or inconclusive.

COC(=O)c1c(NC(=O)c2ccc([N+](=O)[O-])o2)sc2c1CCN(C(C)C)C2	HT1080-NT tox 21µM, HT1080 IDH1KD tx 4.6µM, KB-3-1 tox 6.5µM, SW480 rerep 2.3µM, MCF10A rerep 2.9µM, KB-V1 cytotox 15µM
COc1cccc(NC(=O)C2(C)CCN2CCc2ccccc2)c1 (stereo not given)	none (no result: SW480 rerep, MCF10A rerep)
O=C(N/N=C/c1cccc2nccnc12)c1ccncc1	HT1080 IDH1KD tx inconclusive, SW480 rerep inconclusive
CC(=O)N1CCN(c2ccc(NC(=O)c3ccccc3)cc2)CC1	none
Cc1nn(-c2ccccc2)c2nc(=O)n(-c3ccccc3)cc12	HT1080 IDH1KD tx inconclusive
Cc1ccc(C(=O)/C=C/Nc2cccc(O)c2)cc1	HT1080 IDH1KD tx inconclusive, SW480 rerep inconclusive, MCF10A rerep 23µM
N#Cc1c(NC(=O)/C=C/c2ccco2)sc2c1CCCC2	HT1080-NT tox 0.58µM, HT1080 IDH1KD tx inconclusive, KB-3-1 tox 0.41µM, SW480 rerep inconclusive, MCF10A rerep inconclusive, KB-V1 cytotox 1µM
O=c1cc(O)c2ccc(O)cc2o1	none
COCCNC(=O)C1CCN(Cc2cccc(OCc3ccccc3)c2)CC1	SW480 rerep inconclusive, MCF10A rerep inconclusive
Cc1ccc(-c2cc(C(=O)N(Cc3ccccc3)Cc3ccco3)no2)cc1F	none (no result: HT1080-NT tox, HT1080 IDH1KD tx, SW480 rerep, MCF10A rerep)
Cn1c(SCC(=O)Nc2cccnc2Cl)nc2ccccc21	none (no result: KB-3-1 tox, KB-V1 cytotox)
COc1cccc(-n2nnnc2SCC(=O)Nc2ccc3c(c2)OCCO3)c1	HT1080-NT tox 14.1µM, HT1080 IDH1KD tx inconclusive
COc1cccc(NC(=O)CN(C)C(=O)C(C)Sc2ccccc2)c1 (stereo not given)	KB-V1 cytotox inconclusive
C(COC1CC2CC1C1C2CC2OC21)OC1CC2CC1C1C2CC2OC21 (stereo not given)	MCF10A rerep inconclusive, KB-V1 cytotox 21µM
CCc1nnc(NC(=O)c2ccc(S(C)(=O)=O)cc2)s1	SW480 rerep inconclusive, MCF10A rerep inconclusive
NC(=Nc1ccccc1)N(c1ccccc1)c1ccccc1	SW480 rerep inconclusive, MCF10A rerep 12µM
CCN(CC)S(=O)(=O)c1cc(C(=O)Nc2ccc(Cl)cn2)ccc1C	KB-V1 cytotox 9.2µM
C[C@]12CCC(=O)C=C1[C@@H]1C[C@H]1[C@H]1[C@@H]3[C@@H]4C[C@H]4[C@@]4(CCC(=O)O4)[C@@]3(C)CC[C@@H]12	none (no result: HT1080-NT tox, HT1080 IDH1KD tx, KB-3-1 tox, KB-V1 cytotox)
Cc1cccc(N2CCN(C(=O)c3csc4ccccc34)CC2C)c1 (stereo not given)	KB-3-1 tox inconclusive, MCF10A rerep inconclusive, KB-V1 cytotox 15µM (no result: SW480 rerep)
Cc1ccc(CN2CC(C(=O)N3CCN(S(=O)(=O)c4ccc(C)cc4C)CC3)CC2=O)cc1 (stereo not given)	KB-V1 cytotox 16µM
COc1ccc(OC(C)C(=O)NC2CCCCCC2)cc1 (stereo not given)	none
O=[N+]([O-])c1ccc(O)c(/C=N/Nc2nn[nH]n2)c1	MCF10A rerep inconclusive
CC1(C)C(=Cc2ccccc2)C(=O)c2ccccc21	none (no result: SW480 rerep, MCF10A rerep)
O=C(Nc1ccc(N2CCOCC2)cc1)c1cc2c(s1)CCCCC2	HT1080 IDH1KD tx 7.3µM, KB-3-1 tox inconclusive, SW480 rerep inconclusive
CCC(=O)N1CCN(c2ccc(Cl)cc2NC(=O)Cc2ccc(Cl)cc2)CC1	HT1080 IDH1KD tx inconclusive, KB-V1 cytotox 3.7µM
O=C(NCc1ccco1)c1cccc2c1C(=O)c1ccc(/C=C/c3ccccc3)cc1S2(=O)=O	HT1080-NT tox inconclusive, HT1080 IDH1KD tx inconclusive, KB-3-1 tox inconclusive, SW480 rerep inconclusive, MCF10A rerep 9.2µM
Fc1ccc2c(c1)C1OCCCC1C(c1ccccc1)N2 (stereo not given)	HT1080-NT tox inconclusive, HT1080 IDH1KD tx inconclusive, SW480 rerep inconclusive, MCF10A rerep 6.5µM
Cc1nn(Cc2c(F)c(F)c(F)c(F)c2F)c(C)c1NC(=O)c1cccc(COc2ccccc2Cl)c1	HT1080-NT tox inconclusive, KB-V1 cytotox 2.59µM
Cc1ccc(C)c(NCC(=O)c2ccc(Cl)cc2)c1	SW480 rerep inconclusive, MCF10A rerep 23µM
CC(Sc1nc2ccccc2s1)C(=O)Nc1nnc(C(C)C)s1 (stereo not given)	none
COc1ccccc1C(=O)Nc1ccc(N2CCCCC2)cc1	KB-V1 cytotox 21µM
COc1ccc(CC2S/C(=N/N=C/c3ccccc3O)NC2=O)cc1 (stereo not given)	KB-3-1 tox inconclusive, SW480 rerep 2.91µM, MCF10A rerep 23.1µM
COc1ccc(-c2csc3ncnc(N4CCN(c5ccccc5[N+](=O)[O-])CC4)c23)cc1	SW480 rerep inconclusive, MCF10A rerep 16.4µM (no result: KB-3-1 tox, KB-V1 cytotox)
CCOc1ccc(/C=N/NC(=O)C(C)N(c2ccc(OC)cc2)S(C)(=O)=O)cc1 (stereo not given)	none
O=C(N/C(=C\c1ccccc1)C(=O)N1CCOCC1)c1cccc(Br)c1	MCF10A rerep inconclusive (no result: KB-3-1 tox, KB-V1 cytotox)
CC1(C)CC2(C)OC(=N)C1(C#N)C2(C#N)C#N (stereo not given)	HT1080-NT tox inconclusive, HT1080 IDH1KD tx inconclusive, MCF10A rerep 23.1µM
COc1ccc(Br)cc1CNC(=O)C1COc2ccccc2C1 (stereo not given)	none (no result: HT1080-NT tox, HT1080 IDH1KD tx, SW480 rerep, MCF10A rerep)
N#Cc1ccc2nc3c(nc2c1)CCCC3	KB-V1 cytotox inconclusive
COc1ccc(/C=C/C2=NNC(=O)CC2)cc1	KB-3-1 tox 1.5µM, KB-V1 cytotox 0.41µM
Nc1ccc(CCCC(=O)NCc2cccnc2)cc1	none (no result: SW480 rerep, MCF10A rerep)
CCOc1ccc(NC(=O)CN(C)CC(=O)Nc2cc(Cl)ccc2C#N)cc1OCC	none
CCOC(=O)NC(=O)CSc1ccc(S(=O)(=O)N(C)C2CCCCC2)cn1	none
CC(CCc1ccccc1)NC(=O)c1ccc(NC(=O)c2cccc(Br)c2)cc1 (stereo not given)	SW480 rerep inconclusive, MCF10A rerep 18µM, KB-V1 cytotox 2.1µM

Screening results (PubChem BioAssay)
